These results are taken from PubChem BioAssay AID1851 (National Center for Advancing Translational Sciences (NCATS), 2009).

As usually defined, the AC50 is the midpoint of the concentration-response curve, whichever way the signal moves.

The structures appear in SMILES notation. Values joined by “and” are separate entries in the source; they are usually repeats but may differ in a detail not shown here. Equal values may be shown once. Among all 16,000 compounds or so, about 2,600 (16%) were called active. Roughly 20% stayed inconclusive and do not appear here. Only a selection was taken, and actives are over-represented in it overall. Values without a mark were called inactive. The call rests on the fitted dose curve; in most records, active means well fitted curve in the direction sought with a large enough effect; inconclusive means small, poorly fitted or top-dose-only effect, or effect the other way; inactive means no such curve, though single readings can be large or run the other way.
On the % scale 0 is the no-effect control and ±100 the full control effect.

Cytochrome P450 2D6 (Homo sapiens), sequence (P10635 whole entry, looked up): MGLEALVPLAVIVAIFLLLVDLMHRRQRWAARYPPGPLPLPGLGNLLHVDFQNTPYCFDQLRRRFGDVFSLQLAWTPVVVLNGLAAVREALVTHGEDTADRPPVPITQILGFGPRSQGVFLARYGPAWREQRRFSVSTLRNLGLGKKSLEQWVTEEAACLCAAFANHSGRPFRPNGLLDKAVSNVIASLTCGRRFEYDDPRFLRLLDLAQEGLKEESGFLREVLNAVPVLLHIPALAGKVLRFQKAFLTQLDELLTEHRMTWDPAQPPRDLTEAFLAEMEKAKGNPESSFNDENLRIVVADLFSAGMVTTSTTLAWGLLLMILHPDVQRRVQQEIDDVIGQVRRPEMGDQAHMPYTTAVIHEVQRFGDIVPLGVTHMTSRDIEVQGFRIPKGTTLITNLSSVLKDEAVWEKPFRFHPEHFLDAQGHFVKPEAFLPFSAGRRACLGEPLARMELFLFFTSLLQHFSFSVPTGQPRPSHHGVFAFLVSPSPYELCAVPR

The experiment concerns the target Cytochrome P450 2D6 (Homo sapiens) (UniProt P10635). In words: Cytochrome panel assay with activity outcomes. The conditions noted are these: recombinant CYP, pro-luciferin dealkylation, luminescence, p450-cyp2d6; series mostly up to 57.1 µM; activity, negative = inhibition: at the top concentration. The protocol:
The P450 gene superfamily is involved in the metabolism and clearance of xenobiotics. This assay used various human CYP P450 isozymes to measure the dealkylation of various pro-luciferin substrates to luciferin. The luciferin is then measured by luminescence after the addition of a luciferase detection reagent. Pro-luciferin substrate concentration in the assay was equal to its KM for its CYP P450 isozyme. Inhibitors and some substrates limit the production of luciferin, and decrease measured luminescence.
NCGC Assay Protocol Summary:
1, Reagent, 2 uL, Isozyme and Pro-Luciferin
2, Library compounds, 23 nl, 40 uM to 0.24 nM dilution series
3, Controls, 23 nl, Isozyme specific inhibitor
4, Reagent, 2 uL, NADPH regeneration solution
5, Incubation time, 60 min, Isozyme specific temperature
6, Reagent, 4ul, Detection reagent
7, Incubation time, 20 min, Isozyme specific temperature
8, Detection, 1 sec, ViewLux luminescent read
The luciferase-based P450-GloTM Screening Systems were obtained from Promega (Madison, WI) for CYP 1A2 (V9770), CYP 2C9 (V9790), CYP2 C19 (V9880), CYP 2D6 (V9890), and CYP 3A4 Luciferin-PPXE (V9910) and were adapted for 1,536-well microplates and an automated protocol. The control compounds furafylline for 1A2 (F124), sulfaphenazole for CYP 2C9 (S0758), ketoconazole for CYP 2C19 (K1003), quinidine for 2D6 (Q3625), and ketoconazole for 3A4 (K1003) were purchased from Sigma Aldrich (St. Louis, MO). Recombinant P450 enzymes were obtained from baculovirus constructs expressed in insect cells (BD/Gentest).
Medium-binding white solid Kalypsys plates used. Mixtures kept on ice. 1A2: 10 nM 1A2, 100 uM Luc-ME, 100 mM KPO4; 2C9: 10 nM 2C9, 100 uM Luc-H, 25 mM KPO4; 2C19: 5 nM 2C19, 10 uM Luc-H EGE, 50 mM KPO4; 2D6: 5 nM 2D6, 30 uM Luc-ME EGE, 100 mM KPO4; 3A4: 10 nM, 25 uM Luc-PPXE. All amounts are reflected in their final concentration, working concentration is 2x.
NADPH regeneration solution: 1.3 mM NADP+, 3.3 mM glucose-6-phosphate, 3.3 mM MgCl2, 0.4 U/mL glucose-6-phosphate dehydrogenase for all isozymes, 200 mM KPO4 for 3A4. Mixture prepared at RT but kept on ice during automated run.
RT incubation in auxilliary plate hotel for 1A2, 2D6, and 3A4; 37C for 2C9 and 2C19.
Keywords: P450, CYP1A2, CYP2C19, CYP2C9, CYP2D6, CYP3A4, Luciferase, MLSMR, MLSCN, NIH Roadmap, qHTS, NCGC
Take `CCNC(=S)NC1CC2CCCC(C1)N2Cc1ccco1` (stereo not drawn): the AC50 was 2 µM (active).

With `COc1ccc2cc1Oc1ccc(cc1)C[C@H]1c3cc(c(OC)cc3CCN1C)Oc1c(OC)c(OC)cc3c1[C@@H](C2)N(C)CC3`, the activity, negative = inhibition is -16.9% [at 11.4 µM].

On to `NC(=NCCc1ccc(I)cc1)SCCCc1cnc[nH]1`, for which the “activity, negative = inhibition” value was 9.29%.

As for `Cn1c(=O)c2[nH]cnc2n(C)c1=O`, the “activity, negative = inhibition” value was 2.65% [at 25.6 µM].

In the case of `CN1C(=O)C(=Cc2ccccc2Oc2ccc(Cl)c(F)c2)C(=O)N(C)C1=O`, the “activity, negative = inhibition” value is 16.1%.

As for `COc1cc(CCN)ccc1O`, the “activity, negative = inhibition” value is -0.172%.

For `Cn1c[n+](C)cc1C(O)c1ccccc1` (stereo not drawn), the AC50 entry is “inactive”.

Take `CN1CC[C@@]2(CCCN(C(=O)c3ccncc3)C2)C1`: the “activity, negative = inhibition” value was -13.8%.

Regarding `COc1cc(OC)c(/C=C2/C(=O)Nc3ccccc32)c(OC)c1`, the “activity, negative = inhibition” value is 2.82%.

In the case of `Cc1c2ccncc2c(C)c2c1[nH]c1ccccc12`, the AC50 was 6.31 µM (active).

`CCNC(C)(C)[C@@H](SS)c1ccc(Br)cc1`: the half-maximal activity concentration (AC50) is 2 µM (active).

For `CN1Cc2c(ccc3c2OCO3)[C@@H]2[C@@H](O)Cc3cc4c(cc3[C@@H]21)OCO4`, the AC50 was 0.2 µM (active).

On to `O=C(Nc1ccccc1)N1CCC2(CC1)CCN(C(=O)Oc1ccccc1)CC2`, for which the “activity, negative = inhibition” value is -14.2%.

Take `O=c1[nH]c(=O)n(CCc2ccc(F)cc2)c(O)c1C=NCCCN1CCOCC1`: the “activity, negative = inhibition” value was -11.6%.

Consider `CN[C@H](Cc1ccccc1)c1cccc(OC)c1O`, for which the AC50 was 0.0398 µM (active).

As for `Cc1cc[c]([Sb]2[O][C@H]([C@H](O)[C@H](O)C(=O)O)[C@@H](CO)[O]2)cc1`, the “activity, negative = inhibition” value was 10.9% [at 11.4 µM].

For `C#C[C@@]1(O)CC[C@@H]2[C@@H]3CCC4=CC(=O)CC[C@@]4(C)[C@H]3CC[C@]21C`, the activity, negative = inhibition was 3.54% [at 25.6 µM].

With `CN(C(=O)Cc1ccc(Cl)c(Cl)c1)[C@@H](CN1CCCC1)c1cccc(OCC(=O)O)c1`, the “activity, negative = inhibition” value is 0.96%.

In the case of `CC(C(=O)c1c[nH]c2ccccc12)N1CCSCC1` (stereo not drawn), the AC50 is 6.31 µM (active).

Regarding `COc1cccc(-n2c(O)c(C=NCCN3CCOCC3)c(=O)[nH]c2=O)c1`, the “activity, negative = inhibition” value was -36.7%.

In the case of `C[C@]12CC[C@H]3c4ccc(O)cc4CC[C@@H]3[C@H]1CC[C@@H]2OC(=O)CCc1ccccc1`, the activity, negative = inhibition was -5.32% [at 11.4 µM].

Turning to `CNC(C)Cc1ccccc1Sc1ccc(O)cc1` (stereo not drawn), the AC50 was 3.16 µM (active).

With `N[C@@H](Cn1cc(I)c(=O)[nH]c1=O)C(=O)O`, the “activity, negative = inhibition” value was 13.8%.

`COC1=CC(=O)O[C@@H](/C=C\c2ccccc2)C1`: the activity, negative = inhibition is 0.589% [at 25.6 µM].

With `OCc1cnc[nH]1`, the “activity, negative = inhibition” value was -1.75%.

Turning to `CC(C)C(=O)Nc1ccc([N+](=O)[O-])c(C(F)(F)F)c1`, the activity, negative = inhibition was -17.2% [at 25.6 µM].

`Brc1c(NC2=NCCN2)ccc2nccnc12`: the “activity, negative = inhibition” value is -11.4%.

Turning to `O=[N+]([O-])c1cc([As](=O)(O)O)ccc1O`, the activity, negative = inhibition was -1.12% [at 25.6 µM].

Consider `C=C[C@@H]1CN2CC[C@H]1C[C@H]2[C@H](O)c1ccnc2ccccc12`, for which the AC50 was 3.98 µM (active).

On to `CCN(CC)C(=O)N[C@@H]1C[C@H]2c3cccc4[nH]cc(c34)C[C@@H]2N(C)C1`, for which the AC50 is 15.8 nM (active) and 10 nM (active).

On to `CC[C@H](C)[C@@H]1O[C@]2(CC[C@@H]1C)C[C@H]1C[C@H](CC=C(C)[C@@H](O[C@@H]3C[C@H](OC)[C@H](O[C@@H]4C[C@H](OC)[C@H](O)[C@H](C)O4)[C@H](C)O3)[C@@H](C)C=CC=C3CO[C@@H]4[C@@H](O)C(C)=C[C@@H](C(=O)O1)[C@]34O)O2`, for which the “activity, negative = inhibition” value is -16.5% [at 25.6 µM].

On to `CC[N+](CC)(CC)CCOc1cccc(OCC[N+](CC)(CC)CC)c1OCC[N+](CC)(CC)CC`, for which the “activity, negative = inhibition” value was 2.95%.

Regarding `Clc1cnc(Oc2ccc(Oc3ncc(Cl)cc3Cl)cc2)c(Cl)c1`, the “activity, negative = inhibition” value is -6.42%.

`C[C@H](CC(C#N)(c1ccccc1)c1ccccc1)N1CCCCC1`: the AC50 was 2.51 µM (active).

For `CCCN(CCC)[C@@H]1CCc2c(OC)cccc2[C@@H]1C`, the “activity, negative = inhibition” value is 5.27%.

On to `Nc1nc(N)c(Cn2ccnc2)c(=O)[nH]1`, for which the activity, negative = inhibition is -11.4% [at 11.4 µM].

Regarding `O=C(O)C(=O)Cc1ccc2c(c1)OCO2`, the activity, negative = inhibition was -12.2% [at 11.4 µM].

In the case of `CC(C)(C)NC[C@H](O)c1cc(Cl)c(N)c(Cl)c1`, the “activity, negative = inhibition” value is -17.1% [at 25.6 µM].

Turning to `O=P(O)(O)c1ccccc1` (tested in a mixture with another compound), the activity, negative = inhibition was 15.2% [at 11.4 µM].

For the molecule `NNC(=O)c1ccc(O)cc1`, the “activity, negative = inhibition” value was -8.63%.

Consider `O=C(Cc1ccc(Cl)c(Cl)c1)N1CCCC[C@H]1CN1CCCC1`, for which the concentration at half-maximal activity (AC50) was 7.94 µM (active) and 2.51 µM (active).

`CC(=O)N1CC[N+](C)(C)CC1`: the “activity, negative = inhibition” value was -1.9%.

Consider `CCCN(CCC)CCc1cccc2c1CC(=O)N2`, for which the AC50 was 3.16 µM (active).

Regarding `Nc1nc(N)c2nc(CNc3ccc(C(=O)N[C@H](CCC(=O)O)C(=O)O)cc3)cnc2n1`, the “activity, negative = inhibition” value was -1.59%.

For `CCn1c(O)c(C(c2ccccn2)c2c(O)n(CC)c(=S)[nH]c2=O)c(=O)[nH]c1=S`, the “activity, negative = inhibition” value was 2.86%.

For `CC(C)N[C@@H](C)Cc1ccc(I)cc1`, the AC50 was 0.1 µM (active).

With `CN1C(=O)c2ccccc2Sc2ccc(C(=O)N3CCC4(CC3)OCCO4)cc21`, the “activity, negative = inhibition” value was 13.9%.

In the case of `O=C(Oc1ccccc1)N1CCC2(CC1)CN(Cc1ccncc1)C2`, the “activity, negative = inhibition” value was -16.1%.

Turning to `CN1CCc2cc3c(cc2[C@@H]1O)OCO3`, the AC50 is 7.94 µM (active).

As to `CCN(CC)c1ncnc2c1ncn2[C@@H]1O[C@@H](COP(=O)(O)OP(=O)(O)C(Br)(Br)P(=O)(O)O)[C@H](O)[C@@H]1O`, the “activity, negative = inhibition” value is -10.4%.

With `c1ccc(C[C@@H](c2ccccc2)N2CCCCC2)cc1`, the AC50 was 2 µM (active).

As to `Cc1ccc(C(=O)C2C(=O)c3ccccc3C2=O)cc1`, the “activity, negative = inhibition” value is 3%.

On to `O=C(O)C[O][Sb][O]CC(=O)O`, for which the activity, negative = inhibition is 2.9% [at 11.4 µM].

Consider `CSCC[C@@H](N)P(C)(=O)O`, for which the “activity, negative = inhibition” value was 3.31% [at 11.4 µM].

Take `O=[N+]([O-])c1cc(O)c(O)c([N+](=O)[O-])c1`: the “activity, negative = inhibition” value was 5.33%.

Take `O=C(O)Cc1ccc([N+](=O)[O-])cc1[N+](=O)[O-]`: the activity, negative = inhibition is 5.45% [at 11.4 µM].

As for `O=C(CCCN1CCC(n2c(=O)[nH]c3ccccc32)CC1)c1ccc(F)cc1`, the AC50 is 6.31 µM (active).

In the case of `CN1CCc2nc3ccc(F)cc3c(C(N)=O)c2C1`, the “activity, negative = inhibition” value is -18.2%.
